Compounds without any hit were thinned out: in the full panel of roughly 79,000, 15% have a hit. Activity calls are given as the source filed them. Cut-off read from the data, not from the text of the source: active = growth inhibition above about 70%; inactive = the rest.
Key:
[1] = NCI Yeast Anticancer Drug Screen. Data for the rad50 strain (AID 155);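 note: 0% = growth of vehicle-only cultures of the same strain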; conditions: S. cerevisiae rad50 strain growth inhibition; at 50.0 µM; hits give high values
Method in brief: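 Vehicle-treated cultures provide the reference for the growth inhibition reported for compound-exposed, repair-deficient yeast.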

[2] = NCI Yeast Anticancer Drug Screen. Data for the mec2-1 strain (AID 157); conditions: S. cerevisiae mec2-1 strain, at 50.0 µM, hits give high values
Method in brief: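 Cells of the genetically defined mec2-1 yeast strain are incubated with test compound. Inhibition of growth is calculated against vehicle-treated controls.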

[3] = NCI Yeast Anticancer Drug Screen. Data for the sgs1 mgt1 strain (AID 161);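 note: 0% = growth of cultures given vehicle only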; conditions: S. cerevisiae sgs1 mgt1 strain, at 50.0 µM, hits give high values
Method in brief: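 Test agents were incubated with a DNA-repair-mutant yeast strain. Growth was then read and compared against vehicle-treated controls.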

[4] = NCI Yeast Anticancer Drug Screen. Data for the cln2 rad14 strain (AID 165);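 note: 0% = growth equal to vehicle treated cultures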; conditions: S. cerevisiae cln2 rad14 strain, at 50.0 µM, hits give high values
Method in brief: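 The screen exposed genetically defined yeast (cln2 rad14) to test compounds and scored growth inhibition relative to vehicle-treated controls.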

[5] = NCI Yeast Anticancer Drug Screen. Data for the bub3 strain (AID 167); conditions: S. cerevisiae bub3 mutant strain, at 50.0 µM, hits give high values
Method in brief: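 Mutant yeast screening strain plus compound; vehicle-treated cultures serve as the 0% inhibition reference.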

[6] = NCI Yeast Anticancer Drug Screen. Data for the mlh1 rad18 strain (AID 175); conditions: S. cerevisiae mlh1 rad18 strain growth inhibition; at 50.0 µM; hits give high values
Method in brief: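 Compound-treated yeast growth, normalised to vehicle controls. Strain bears defined DNA repair mutations.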

Measured: growth inhibition

COc1cc(C(=O)CCC(=O)O)c(OC)c(CBr)c1CBr
inactive: [1] -20.3% | [2] -0.4% | [3] -2.7% | [4] -23.8% | [5] -2.15% | [6] -13.8%

O=C1OC(c2ccccc2Cl)Sc2ccccc21 (stereo unspecified)
inactive: [1] -3.25% | [2] 25.1% | [3] 20.1% | [4] -30.7% | [5] 55.8% | [6] 32.8%

CCC1CCCC1=O (stereo unspecified)
inactive: [1] -8.75% | [2] -10.1% | [3] -9.9% | [4] 8.6% | [5] 10.4% | [6] -8.55%

CCN(CC)CCC(CCN(CC)CC)(COC(=O)c1ccc([N+](=O)[O-])cc1)c1ccccc1
inactive: [1] 19.7% | [2] 9.1% | [3] 20.1% | [4] -4.15% | [5] -0.55% | [6] 12.6%

COc1cc(CNC(=O)NCCCl)cc(OC)c1OC
inactive: [1] -5.55% | [2] 1.2% | [3] -3.2% | [4] -3.45% | [5] -1% | [6] 2.7%

CCNC(=O)NCc1cc(C)ccc1C
inactive: [1] 7.85% | [2] -12.2% | [3] -11.4% | [4] 19.2% | [5] 6.45% | [6] 12.1%

N#Cc1c(-c2ccc([N+](=O)[O-])cc2)c(C#N)c(=O)n(NS(=O)(=O)c2ccccc2)c1-c1ccccc1
inactive: [1] 7.1% | [2] 13.3% | [3] -2.45% | [4] 4.05% | [5] 6.25% | [6] 26.4%

COCn1cnc2c(F)ncnc21
inactive: [1] 3.85% | [2] -1.4% | [3] -5.1% | [4] -29.1% | [5] -11.2% | [6] -3.1%

CN(C)C(=O)C1CCC(CC2CCCCC2)CC1 (stereo unspecified)
active: [1] 99.1% | [2] 99.2% | [3] 99% | [4] 96.3% | [5] 98.3% | [6] 80.9%

COC(=O)CCS/C=C/C(=O)O
inactive: [1] 11.1% | [2] -8.6% | [3] -2.4% | [4] -34.4% | [5] 4.25% | [6] 4.35%

N#CCCN(C1=NN(C(=O)CC(=O)Nc2ccc(Cl)cc2)C(c2ccccc2)C1)c1ccc(Cl)cc1 (stereo unspecified)
inactive: [1] 14.3% | [2] -13.7% | [3] -17.6% | [4] 10.7% | [5] -5.55% | [6] -8.35%

c1ccc2c[n+](Cc3ccc4ccccc4n3)ccc2c1
inactive: [1] 13% | [2] -4.3% | [3] 4.05% | [4] -60% | [5] -9.9% | [6] 9.9%

CC1(C=O)CCCC2(C)[C@@H]1CCC13CC(CO)C(CC[C@H]12)C3 (stereo partly specified)
inactive: [1] 19.4% | [2] 5.7% | [3] 10.8% | [4] 16.6% | [5] 14.1% | [6] 18.6%

N#CC(C#N)c1ccc(C(C#N)C#N)cc1
inactive: [1] -9.15% | [2] -6.75% | [3] 0.25% | [4] -16% | [5] -12.3% | [6] -1.55%

Cc1cc(Cl)ccc1NC(=O)C1C(=O)C(=O)N(c2ccc(Cl)cc2C)C1=O (stereo unspecified)
inactive: [1] 7.4% | [2] -2.3% | [3] 14.8% | [4] 13.4% | [5] -18.2% | [6] 17.2%

COc1ccc(N=c2nc3n4c(c(Br)cc(Br)c4n2)NC(C(Br)(Br)Br)=N3)cc1
inactive: [1] 1.7% | [2] 1.2% | [3] 6.25% | [4] -15.3% | [5] 4.35% | [6] 41.1%

CC1(C)CC2=C(Sc3ccccc3N2)C(=O)C1C(=O)C(=O)Nc1cc(Cl)ccc1Cl (stereo unspecified)
inactive: [1] -1.3% | [2] -6.95% | [3] -6.85% | [4] -28.3% | [5] -0.25% | [6] -9.55%

CCCCCC[C@H](C/C=C\CCCCCCCC(=O)OCCCC)OC(C)=O
inactive: [1] -14.7% | [2] 0.2% | [3] -10.2% | [4] -14.2% | [5] -29.4% | [6] -8.8%

O=C(c1ccc(F)cc1)c1cccc(C(=O)c2ccc(F)cc2)n1
inactive: [1] -16.8% | [2] -24% | [3] -29.9% | [4] 8.15% | [5] -3.4% | [6] -36.1%

O=C(O)C1Cc2c([nH]c3ccccc23)C(c2cccs2)N1 (stereo unspecified)
inactive: [1] 27.7% | [2] 7.6% | [3] 8.7% | [4] 0.5% | [5] -19.8% | [6] 14.3%

CCN(C)c1ccccc1
inactive: [1] -5.8% | [2] -27.8% | [3] -3.2% | [4] -31.9% | [5] -6.6% | [6] 11.2%

CC1(C)SC(C)(C)C1=O
inactive: [1] -13.6% | [2] -7.35% | [3] -0.6% | [4] -36.8% | [5] 2.05% | [6] -5.15%

COC(=O)[C@]1(C)CCCn2c(=O)n(-c3ccccc3)c(=O)n21
inactive: [1] 13.9% | [2] 11.3% | [3] -6.65% | [4] 9.75% | [5] 13.8% | [6] -21.6%

Cc1c(C)c2cc3ccc(Cl)cc3nc2c2ccccc12
inactive: [1] -7.65% | [2] -16.9% | [3] 2.75% | [4] -21.6% | [5] 2.9% | [6] 1.7%

Cc1cccc(-n2c(C)nc3[nH]cc(C)c3c2=N)c1
inactive: [1] 0.15% | [2] 0.65% | [3] 2.05% | [4] -21.9% | [5] 0.55% | [6] 11.1%

CCOC(=O)CCc1c[nH]c2ccccc12
inactive: [1] -12.3% | [2] -17.1% | [3] -9.9% | [4] -9.85% | [5] 0.2% | [6] -3.5%

O=[N+]([O-])c1cccc(N=Cc2ccccc2)c1
inactive: [1] 7.25% | [2] 12.9% | [3] -7.4% | [4] 8.15% | [5] 13.8% | [6] 6.05%

Cc1ccc(NC(=S)N/C=C(\c2ccccc2)S(=O)Cc2ccccc2)c(C)c1 (stereo unspecified)
inactive: [1] 8% | [2] -22.1% | [3] -8% | [4] 15.7% | [5] 14.1% | [6] 1.8%

Cc1ccc(C(O)(c2ccc(C)cc2)C2CCCCC2=C(c2ccccc2)c2ccccc2)cc1 (stereo unspecified)
inactive: [1] 10.8% | [2] 3.45% | [3] -14.2% | [4] -7.35% | [5] -0.25% | [6] 15.2%

CCCCCCCCCCCCCCCCC(=O)O
inactive: [1] -12.9% | [2] -15.8% | [3] -22.6% | [4] -27.8% | [5] 16.8% | [6] -7.85%

CCC(c1ccc(OCc2ccccc2)cc1)c1cc2c(cc1OCCO)OCO2 (stereo unspecified)
inactive: [1] 23.7% | [2] 57% | [3] -3% | [4] 0.9% | [5] 39.7% | [6] 57%

Cn1c2ccccc2c2c3ccc[n+](C)c3ccc21
inactive: [1] 8% | [2] -2.9% | [3] 8.7% | [4] -57.5% | [5] -0.1% | [6] 2.1%

CN(C)CCN1CCCN(C)CC1
inactive: [1] -14.9% | [2] -13.8% | [3] -4.25% | [4] -17.2% | [5] -25.3% | [6] 5.4%

OCC(O)Cn1cnc2c(NO)ncnc21 (stereo unspecified)
inactive: [1] -18.2% | [2] -20.8% | [3] -8% | [4] -15.2% | [5] 4.85% | [6] 11.1%

CCc1cccc(CC)c1N(C(C)=O)C(C)=O
inactive: [1] 8.55% | [2] -1.3% | [3] -11.7% | [4] -8.85% | [5] 19.2% | [6] 3.2%

CC1CN(CCCOC(=O)Nc2cccc3ccccc23)CCN1Cc1ccccc1 (stereo unspecified)
active: [1] 81.2% | [2] 94% | [3] 95.8% | [4] 97.7% | [5] 82% | [6] 95.8%

COc1ccc(-c2c(C(=O)O)cc(O)c3cc(OC)c(OC)cc23)cc1OC
inactive: [1] 6.4% | [2] -2.9% | [3] 5% | [4] 26.4% | [5] 3.3% | [6] -0.75%

NC(=O)Cc1ccccn1
inactive: [1] 5.05% | [2] -2.6% | [3] 2.95% | [4] -8.15% | [5] 5.25% | [6] 1.4%

CCc1ccc2[nH]c(C(=O)O)cc2c1
inactive: [1] -15.4% | [2] -18.4% | [3] -1.75% | [4] -11.8% | [5] -21.6% | [6] 4.45%

O=[N+]([O-])c1ccc(-c2cc3ccccc3nc2Cl)cc1
inactive: [1] 15.4% | [2] 12.1% | [3] 8.4% | [4] 5.55% | [5] 28.4% | [6] 17%

CCOC(=O)NC(N)=O
inactive: [1] 11.3% | [2] -1.45% | [3] 14.2% | [4] -8.1% | [5] 0.4% | [6] 6.85%
